DT40 TDP1 CPT – DT40-hTDP1 cell growth loss with CPT | actives 12% (n = 420,000) | chicken DT40 Tdp1-/-;hTDP1 cells + 20 nM CPT, ATP luminescence, 48 h | Potency, µM (titrated, usually from 46.2 µM), for inactives: at the highest dose activity change, negative = growth inhibition, actives largely listed as inhibitors | AID 686979; also: % is scaled to controls: 0 for no effect and ±100 for the full control effect; nearly all actives have a fitted effect of over 55% in size
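Chicken DT40 Tdp1-/- cells complemented with human TDP1, 400 cells/well, exposed to compounds plus 20 nM camptothecin for at least 48 h at 37 C; viability read as ATP content by CellTiter-Glo luminescence.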
ClpP mod – qHTS Assay for Activators of ClpP; Potency, µM (doses to about 57.5 µM), inactives show top-dose activity change, negative = active; purified B. subtilis ClpP, FRET peptide cleavage, 20 min; actives 1.9% (n = 340,000); ATP-dependent Clp protease proteolytic subunit (Bacillus subtilis (strain 168)), P80244; active = well fitted falling curve with a large enough effect; inconclusive = small, poorly fitted or top-dose-only effect; inactive = no such curve, though single readings can be large or run the other way; also: the source files actives as falling curves though it sought activators and does not explain the sign; nearly all actives have a fitted effect of over 65% in size
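Buffer: 100 mM Tris/HCl pH8, 100 mM KCl, 0.05% low protease BSA, 2.5% glycerol, 0.01% Tween-20. ClpP 10 microg/mL final; 20 min RT; delta FRET normalized to ADEP and DMSO controls.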
TDP1 inh – inhibitors of human tyrosyl-DNA phosphodiesterase TDP1. actives 0.28% (n = 350,000). recombinant TDP1, AlphaScreen DNA substrate cleavage. Q9NUW8. Potency, µM (doses to about 130 µM), for the others: at the top dose activity change, negative = inhibition, most hits filed as inhibitors; also: % is scaled to controls: 0 for no effect and ±100 for the full control effect; nearly all actives have a fitted effect of over 40% in size
Target sequence (Q9NUW8 whole entry, looked up): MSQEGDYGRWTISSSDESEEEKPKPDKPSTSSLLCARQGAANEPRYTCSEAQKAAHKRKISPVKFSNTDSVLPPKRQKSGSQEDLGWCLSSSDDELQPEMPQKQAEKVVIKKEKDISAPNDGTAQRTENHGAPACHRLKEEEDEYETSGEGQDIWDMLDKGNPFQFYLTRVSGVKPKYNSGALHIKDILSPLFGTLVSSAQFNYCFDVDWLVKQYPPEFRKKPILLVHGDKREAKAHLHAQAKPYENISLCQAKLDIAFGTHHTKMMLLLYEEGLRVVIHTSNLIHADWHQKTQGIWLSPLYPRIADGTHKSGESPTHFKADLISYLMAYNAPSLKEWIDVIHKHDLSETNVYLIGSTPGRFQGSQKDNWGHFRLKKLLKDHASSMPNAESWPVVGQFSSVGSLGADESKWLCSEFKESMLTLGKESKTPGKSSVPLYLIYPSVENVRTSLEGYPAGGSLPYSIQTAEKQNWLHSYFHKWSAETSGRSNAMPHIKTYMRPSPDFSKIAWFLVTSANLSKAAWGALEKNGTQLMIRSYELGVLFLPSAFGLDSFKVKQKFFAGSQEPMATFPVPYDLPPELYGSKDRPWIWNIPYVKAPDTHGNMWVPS
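Compounds were preincubated with Tdp1 (1 nM final) for 15 min at room temperature before substrate (15 nM final) started a 5 min reaction; beads (10 ug/ml final) were then added for 10 min before AlphaScreen detection.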
DT40 TDP1 no CPT – qHTS for Inhibitors of human tyrosyl-DNA phosphodiesterase 1 (TDP1): qHTS in cells in absence of CPT; DT40 Tdp1-/- hTDP1 cells, no CPT, ATP luminescence, 48 h; Potency, µM (doses to about 46.2 µM), for inactives: at the top dose activity change, negative = growth inhibition, actives largely listed as inhibitors; actives 15% (n = 420,000); AID 686978, 2013; also: % is scaled to controls: 0 for no effect and ±100 for the full control effect; nearly all actives have a fitted effect of over 55% in size
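Compound effects on proliferation are scored in DT40 Tdp1-/-;hTDP1 cells in the absence of CPT. ATP levels (CellTiter-Glo luminescence) are recorded after a ≥48 hr, 37 °C incubation.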
An asterisk follows results filed as active; ? = inconclusive; . = no result shown; ! = not active in a repeat; [ ] = remark or other dose. An excerpt weighted towards active compounds, which were near 17% of everything screened. Unless noted, calls follow the shape of the dose curve; as a rule, active = well fitted curve in the direction sought with a large enough effect; inconclusive = small, poorly fitted or top-dose-only effect, or another doubt; inactive = no such curve, though single readings can be large; an effect the other way counts as inactive or inconclusive. Potency is read from the fitted curve at half-maximal effect.

SMILES	DT40 TDP1 CPT	ClpP mod	TDP1 inh	DT40 TDP1 no CPT
COCCN(C(=O)COC(=O)Cc1coc2cc(C)ccc12)c1c(N)n(Cc2ccccc2)c(=O)[nH]c1=O	-9.0%	-3.4%	28.2µM*	-16.0%
CCOC(=O)C1=C(CSc2nc(CC)c(C)cc2C#N)OC(N)=C(C#N)C1c1ccccc1 (stereo not given)	3.26µM*	17.2%	1.4%	23.1µM*
Cc1cccc(OCCc2c(C)[nH]c(=S)[nH]c2=O)c1	?	.	2.3%	16.4µM*
CCN1CCN(c2ccc(S(=O)(=O)N3CCCCC3)cc2NC(=O)c2cccc(OC(F)F)c2)CC1	?	2.3%	9.9%	20.6µM*
Nc1nnnn1/N=C/c1ccc(O)cc1	-3.3%	-22.4%	0.9%	-28.1%
COc1ccc(CNC(=O)c2ccc(-c3nc(CS(=O)c4ccc(C)cc4)c(C)o3)cc2)cc1 (stereo not given)	?	-5.4%	0.0%	?
O=C1Nc2ccccc2N=C(c2ccc3c(c2)OCO3)C1N(CCc1ccccc1)C(=O)CSc1ncccn1 (stereo not given)	?	-1.4%	.	?
COc1cccc(CNC(=O)c2c(OC)cc(=O)n3c2CCN(C(=O)c2ccc(C)cc2C)CC3)c1	-0.9%[9.04 µM]	.	.	-11.9%
Cc1ccc(NC(=O)CSc2n[nH]c(-c3cccnc3)n2)c(Br)c1	2.8%	.	4.3%[0.0935 µM]	-1.3%
C=C1C(O)[C@@H]2O[C@]3(CC[C@H](/C=C/C(C)[C@@H]4CC(C)=CC5(O[C@H](C[C@@](C)(O)CO)CCC5O)O4)O3)CC[C@H]2O[C@@H]1C(O)CC(C)[C@H]1OC2(CCCCO2)CCC1C (stereo not given in full)	1.46µM*	0.5%	0.2%	3.26µM*
CC(C)c1ccc(NC(=O)CCNS(=O)(=O)c2cc(Br)cnc2N)cc1	16.4µM*	-21.4%	3.2%	?
CC(=O)ON=C1C=CC(=C(C#N)c2ccccc2)C=C1	2.31µM*	0.0%	.	3.26µM*
Cc1ccccc1Nc1c(-c2ccccn2)nc2ccccn12	9.2µM*	-5.6%	7.5%	8.2µM*
Cc1cc(C)cc(-n2ncc3c2CCCC3NC(=O)c2cc(C)oc2C)c1 (stereo not given)	?	.	6.9%	23.1µM*
CCC1CN(CCNC(=O)c2ccc(N3CCOCC3)cc2)Cc2cc(OC)ccc2O1 (stereo not given)	-16.4%	.	.	-28.6%
COc1ccc(NC(=O)CSc2ccc(-c3sc(C)nc3C)nn2)cc1OC	?	1.1%	6.4%	8.2µM*
CCCn1c(CCC(=O)Nc2cccc(C)c2C)nc2cccnc21	-29.5%	-3.3%	3.8%	?
O=C(NCC(=O)N1CCN(c2ncccn2)CC1)c1ccc(F)cc1	13.0%	14.1µM*	2.4%	-11.9%
COCCNC(=O)c1cc(-c2ccccc2C)n(CC2CC(c3cccc([N+](=O)[O-])c3)=NO2)n1 (stereo not given)	?	-0.4%	5.3%	?
Cc1c(C(=O)Nc2cccc(-c3nc4ccccc4s3)c2)oc2ccc(F)cc12	?	?	-1.6%	14.6µM*
O=C(NCCC1=CCCCC1)C(=O)NCC(c1ccco1)N1CCN(c2ccccc2)CC1 (stereo not given)	11.6µM*	4.9%	2.3%	9.2µM*
CCN(C1CCCCC1)S(=O)(=O)CCNC(=O)c1ccc2c(c1)OCO2	23.1µM*	.	-1.3%	?
O=c1c2c(nc3cc(-c4ccc(Cl)cc4)[nH]n13)CCS2	?	-5.5%	0.0%	?
CCn1cc2nc(SCc3ccc(F)cc3)n(Cc3ccc(Cl)cc3)c(=O)c2n1	6.51µM*	-0.8%	2.6%	3.26µM*
Cc1cccc(OCCCn2c(CCNC(=O)C(C)(C)C)nc3ccccc32)c1	?	-0.4%	0.0%	?
SMILES	DT40 TDP1 CPT	ClpP mod	TDP1 inh	DT40 TDP1 no CPT
Cc1ccc2c(=O)cc(C(=O)NCc3ccccc3)oc2c1	-26.9%	1.2%	-8.6%	-25.5%
COc1cccc(CNC(=O)N[C@@H](C)C(=O)O)c1	0.4%	0.6%	2.4%	-4.9%
Cn1c(=O)n(C)c2cc([N+](=O)[O-])c(N3CCN(C(=O)c4ccccc4)CC3)cc21	14.6µM*	-1.3%	1.0%	18.4µM*
CCN(CC)c1ccc(N=Nc2ccc(S(=O)(=O)N(C)C)cc2)c(S(=O)(=O)NCC[n+]2ccccc2)c1	-19.9%	.	.	-30.2%
Cc1ccc(-n2c(O)c(C=Nc3ccccc3-c3n[nH]c(=S)[nH]c3=O)c3ccccc3c2=O)cc1C	?	.	2.3%	?
O=C(O)c1cccc(Nc2ccc3nonc3c2[N+](=O)[O-])c1	-3.8%	1.4%	6.6%	14.8%
c1ccc2c(c1)[nH]c1c3ccccc3sc21	-24.5%	-8.6%	2.5%	?
C=CCn1c(COc2cc(C)ccc2C(C)C)nnc1SCC(=O)c1c(N)n(C)c(=O)n(C)c1=O	?	.	?	23.1µM*
O=C(c1c(F)cccc1F)N1CCCC(c2nc(-c3ccc(F)cc3)no2)C1 (stereo not given)	23.1µM*	0.2%	.	16.4µM*
O=C(Cn1nnc(-c2ccccc2Cl)n1)Nc1ccc(Br)cc1	-11.2%	1.1%	4.0%[12.3 µM]	-26.0%
CCc1ccc(OCc2ccc(C(=O)O)o2)cc1	7.3%	.	.	12.1%
C=CCNc1nc(C(=O)OCC(=O)Nc2c(Cl)cccc2C(F)(F)F)cs1	8.3%	-3.5%	-2.0%[0.505 µM]	3.6%
COC(=O)C1=CN(c2c(C)cc(C)cc2C)C(N)=C(C#N)C1c1ccccc1 (stereo not given)	?	-2.6%	.	?
COc1cccc(C(=O)c2c(-c3ccccc3)ncc3cc(OC)c(OC)cc23)c1	?	-3.0%	2.2%[56.1 µM]	?
CC1C(=O)N2CCCc3cc(S(=O)(=O)N(C)Cc4ccccc4)cc1c32 (stereo not given)	?	-4.7%	3.5%	?
CCOC(=O)c1cc2sccc2n1CC(=O)c1ccc2c(c1)OCCO2	14.6µM*	-2.6%	0.0%	13µM*
CS(=O)(=O)Nc1cccc(-c2nc(NCc3cccs3)c3ccccc3n2)c1	?	.	-9.0%	?
Cn1c(=O)c2c(nc(SCc3cccnc3)n2Cc2ccc(F)cc2)n(C)c1=O	20.6µM*	0.7%	-2.9%	23.1µM*
CCOC(=O)[C@]12CCC=C1N(CCC1=CCCCC1)C(=O)[C@H](CC(=O)N1CCN(C(=O)c3ccco3)CC1)C2	?	4.2%	.	?
COc1ccccc1C1c2[nH]c3ccccc3c2C[C@H]2C(=O)N(C3CCN(Cc4ccccc4)CC3)CC(=O)N12 (stereo not given in full)	?	-0.8%	.	9.2µM*
Cc1oc2c(c1C(=O)Nc1ccc(Cl)cc1F)C1=NCCN1C=N2	-25.8%	3.7%	8.4%	16.4µM*
COC(=O)C(C)Oc1cc(OC(C)C(=O)OC)c2c(C)c(Cl)c(=O)oc2c1 (stereo not given)	1.3%	.	-2.5%	-10.0%
CCOC(=O)c1cccc(Nc2ccc3cc(S(=O)(=O)N4CCCCC4)ccc3n2)c1	23.1µM*	5.6%	-7.9%	20.6µM*
CCOc1ccc(C(=O)Nc2cccc(-c3nc4cccnc4s3)c2C)cc1OCC	-5.9%	-1.9%	11.4%	-9.3%
CCCCOc1cccc(C(=O)Nc2cc(NC(=O)c3ccco3)ccc2OC)c1	18.4µM*	-19.0%	9.7%	20.6µM*
Cc1ccccc1C	.	.	16.1%	.
Cc1cccc(C(=O)CC(=O)c2cc(Cl)ccc2O)c1	3.26µM*	0.5%	7.5%	4.11µM*

Source: PubChem (National Center for Advancing Translational Sciences (NCATS))
